Columns and labels:
Experiment in all cases: log2 ratio of Biotin-Ahx-Ub-VS probe labelling (fragment/DMSO); higher = less target engagement (more negative = stronger competition), active = hit call of the paper (q ≤ 0.05, log2 ratio ≤ -1)
Conditions in all cases: compound concentration: 200 uM; treatment time: 3 h
USP34 = USP34 (UniProt Q70CQ2)
Procedure, shortened: (§1)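 Labelling with Biotin-Ahx-Ub-VS (0.5 µM final, 1 h) followed a 3 h triplicate treatment of HEK293T lysate (495 µg per sample, Tris/CHAPS/IGEPAL buffer with protease inhibitors) with fragment at 200 µM or vehicle. Labelled DUBs were NeutrAvidin-enriched, digested with LysC and trypsin, and run by diaPASEF LC-MS/MS. The values, average log2 fragment/vehicle ratios by unpaired t-test, come from global-median-normalised Spectronaut label-free quantities. Proteins with ≥2 unique peptides were used.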

USP36 = biological target: T1, USP36 (UniProt Q9P275)
T1 sequence (whole entry): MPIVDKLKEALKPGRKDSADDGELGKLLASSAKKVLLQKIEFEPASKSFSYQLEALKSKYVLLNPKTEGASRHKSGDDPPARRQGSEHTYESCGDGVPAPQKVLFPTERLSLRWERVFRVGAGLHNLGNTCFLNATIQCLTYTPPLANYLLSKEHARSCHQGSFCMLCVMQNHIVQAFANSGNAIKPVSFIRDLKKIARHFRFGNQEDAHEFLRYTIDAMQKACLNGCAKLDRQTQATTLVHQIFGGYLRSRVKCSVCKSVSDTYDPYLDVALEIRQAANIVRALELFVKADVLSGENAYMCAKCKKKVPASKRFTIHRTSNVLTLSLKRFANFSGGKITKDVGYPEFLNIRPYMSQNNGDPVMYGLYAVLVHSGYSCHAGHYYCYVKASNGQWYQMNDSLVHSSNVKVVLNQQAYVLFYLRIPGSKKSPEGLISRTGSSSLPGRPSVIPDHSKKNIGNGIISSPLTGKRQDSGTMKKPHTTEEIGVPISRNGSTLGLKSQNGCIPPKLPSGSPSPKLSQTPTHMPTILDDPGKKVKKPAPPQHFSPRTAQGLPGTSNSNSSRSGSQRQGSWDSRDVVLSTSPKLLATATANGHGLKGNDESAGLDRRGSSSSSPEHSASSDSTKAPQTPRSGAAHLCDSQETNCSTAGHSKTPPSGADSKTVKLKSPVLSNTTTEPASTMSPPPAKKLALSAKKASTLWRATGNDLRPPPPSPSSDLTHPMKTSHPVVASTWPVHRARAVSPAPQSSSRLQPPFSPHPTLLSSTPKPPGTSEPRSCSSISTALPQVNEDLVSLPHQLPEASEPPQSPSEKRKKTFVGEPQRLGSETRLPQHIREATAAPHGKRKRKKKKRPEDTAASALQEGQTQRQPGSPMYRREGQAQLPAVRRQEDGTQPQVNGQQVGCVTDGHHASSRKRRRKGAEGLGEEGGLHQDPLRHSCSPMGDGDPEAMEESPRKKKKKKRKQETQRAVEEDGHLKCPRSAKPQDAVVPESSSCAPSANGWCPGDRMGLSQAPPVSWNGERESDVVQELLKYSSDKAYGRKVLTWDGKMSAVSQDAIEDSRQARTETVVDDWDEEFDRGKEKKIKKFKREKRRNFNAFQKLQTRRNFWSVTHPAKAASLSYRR
Procedure, shortened: as §1

USP38 = biological target: T2, USP38 (UniProt Q8NB14)
T2 sequence (whole entry): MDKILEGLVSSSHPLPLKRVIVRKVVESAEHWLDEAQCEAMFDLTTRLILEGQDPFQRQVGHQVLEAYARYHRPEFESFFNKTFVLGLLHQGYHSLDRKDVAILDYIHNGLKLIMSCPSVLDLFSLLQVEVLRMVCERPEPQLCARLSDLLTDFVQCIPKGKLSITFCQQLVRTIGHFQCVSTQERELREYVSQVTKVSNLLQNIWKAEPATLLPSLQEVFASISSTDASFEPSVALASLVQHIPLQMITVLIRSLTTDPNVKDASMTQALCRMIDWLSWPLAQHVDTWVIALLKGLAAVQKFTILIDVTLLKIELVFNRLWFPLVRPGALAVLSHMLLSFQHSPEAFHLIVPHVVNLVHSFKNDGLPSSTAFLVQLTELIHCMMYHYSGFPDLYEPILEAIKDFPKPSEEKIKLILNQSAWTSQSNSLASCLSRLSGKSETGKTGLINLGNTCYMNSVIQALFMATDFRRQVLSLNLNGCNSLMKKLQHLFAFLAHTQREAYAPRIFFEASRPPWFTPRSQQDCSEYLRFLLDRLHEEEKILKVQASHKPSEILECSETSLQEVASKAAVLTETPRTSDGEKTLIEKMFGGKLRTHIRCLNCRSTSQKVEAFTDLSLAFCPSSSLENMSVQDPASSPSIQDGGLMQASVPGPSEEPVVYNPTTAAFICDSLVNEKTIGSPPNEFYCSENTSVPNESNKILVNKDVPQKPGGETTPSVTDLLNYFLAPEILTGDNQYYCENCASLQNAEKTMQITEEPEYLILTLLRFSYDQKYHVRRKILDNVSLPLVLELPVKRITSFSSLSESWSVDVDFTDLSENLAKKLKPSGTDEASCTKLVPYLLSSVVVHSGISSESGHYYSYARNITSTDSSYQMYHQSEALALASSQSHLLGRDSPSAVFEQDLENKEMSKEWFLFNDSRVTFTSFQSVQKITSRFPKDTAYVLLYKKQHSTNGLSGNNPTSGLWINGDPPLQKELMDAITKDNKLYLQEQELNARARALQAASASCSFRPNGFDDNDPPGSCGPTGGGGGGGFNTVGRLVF
Procedure, shortened: as §1

USP39 = biological target: T3, USP39 (UniProt Q53GS9)
T3 sequence (whole entry): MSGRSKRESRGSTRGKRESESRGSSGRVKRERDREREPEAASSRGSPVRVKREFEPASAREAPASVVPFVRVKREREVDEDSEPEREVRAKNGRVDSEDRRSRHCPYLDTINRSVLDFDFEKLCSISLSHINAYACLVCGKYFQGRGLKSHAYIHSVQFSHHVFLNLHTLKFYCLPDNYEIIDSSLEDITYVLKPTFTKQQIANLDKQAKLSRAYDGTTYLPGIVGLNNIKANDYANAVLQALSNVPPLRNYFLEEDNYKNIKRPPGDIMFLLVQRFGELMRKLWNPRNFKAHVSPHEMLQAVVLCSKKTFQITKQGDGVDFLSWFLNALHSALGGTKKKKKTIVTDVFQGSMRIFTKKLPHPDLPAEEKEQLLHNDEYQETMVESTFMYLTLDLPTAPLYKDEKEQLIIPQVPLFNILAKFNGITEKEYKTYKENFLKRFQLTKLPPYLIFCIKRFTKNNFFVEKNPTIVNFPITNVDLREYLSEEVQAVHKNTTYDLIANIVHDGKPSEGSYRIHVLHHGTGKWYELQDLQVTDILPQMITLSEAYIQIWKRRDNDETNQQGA
Procedure, shortened: as §1

USP4 = biological target: T4, USP4 (UniProt Q13107)
T4 sequence (whole entry): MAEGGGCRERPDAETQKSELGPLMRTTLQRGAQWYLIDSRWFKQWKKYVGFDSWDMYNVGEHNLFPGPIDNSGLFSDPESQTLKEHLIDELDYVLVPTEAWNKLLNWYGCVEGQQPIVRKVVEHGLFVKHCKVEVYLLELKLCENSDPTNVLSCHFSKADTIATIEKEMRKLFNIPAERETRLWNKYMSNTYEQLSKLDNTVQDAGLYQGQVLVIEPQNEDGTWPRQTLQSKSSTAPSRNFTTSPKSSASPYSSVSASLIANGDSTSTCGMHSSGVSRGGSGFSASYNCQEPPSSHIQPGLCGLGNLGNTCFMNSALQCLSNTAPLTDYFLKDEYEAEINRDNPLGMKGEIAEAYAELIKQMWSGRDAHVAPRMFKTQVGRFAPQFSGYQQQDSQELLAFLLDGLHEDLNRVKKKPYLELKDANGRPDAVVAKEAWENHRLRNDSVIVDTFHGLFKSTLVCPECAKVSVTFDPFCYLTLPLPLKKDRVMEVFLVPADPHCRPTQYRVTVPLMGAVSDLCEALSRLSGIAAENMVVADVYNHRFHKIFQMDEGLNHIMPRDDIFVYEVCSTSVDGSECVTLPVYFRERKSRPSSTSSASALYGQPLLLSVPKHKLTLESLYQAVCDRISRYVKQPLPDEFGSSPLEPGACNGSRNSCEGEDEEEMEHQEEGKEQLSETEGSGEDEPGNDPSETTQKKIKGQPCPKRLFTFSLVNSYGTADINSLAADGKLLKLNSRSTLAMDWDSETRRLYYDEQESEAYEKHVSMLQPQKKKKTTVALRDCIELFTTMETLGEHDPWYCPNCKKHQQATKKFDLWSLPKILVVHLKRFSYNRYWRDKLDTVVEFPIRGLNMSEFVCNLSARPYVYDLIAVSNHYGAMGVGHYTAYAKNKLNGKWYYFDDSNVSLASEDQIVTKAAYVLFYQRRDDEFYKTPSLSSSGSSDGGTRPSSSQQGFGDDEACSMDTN
Procedure, shortened: as §1

Measured: log2 ratio of Biotin-Ahx-Ub-VS probe labelling

Sequence of USP34 (Q70CQ2 whole entry, the tested form may be a part): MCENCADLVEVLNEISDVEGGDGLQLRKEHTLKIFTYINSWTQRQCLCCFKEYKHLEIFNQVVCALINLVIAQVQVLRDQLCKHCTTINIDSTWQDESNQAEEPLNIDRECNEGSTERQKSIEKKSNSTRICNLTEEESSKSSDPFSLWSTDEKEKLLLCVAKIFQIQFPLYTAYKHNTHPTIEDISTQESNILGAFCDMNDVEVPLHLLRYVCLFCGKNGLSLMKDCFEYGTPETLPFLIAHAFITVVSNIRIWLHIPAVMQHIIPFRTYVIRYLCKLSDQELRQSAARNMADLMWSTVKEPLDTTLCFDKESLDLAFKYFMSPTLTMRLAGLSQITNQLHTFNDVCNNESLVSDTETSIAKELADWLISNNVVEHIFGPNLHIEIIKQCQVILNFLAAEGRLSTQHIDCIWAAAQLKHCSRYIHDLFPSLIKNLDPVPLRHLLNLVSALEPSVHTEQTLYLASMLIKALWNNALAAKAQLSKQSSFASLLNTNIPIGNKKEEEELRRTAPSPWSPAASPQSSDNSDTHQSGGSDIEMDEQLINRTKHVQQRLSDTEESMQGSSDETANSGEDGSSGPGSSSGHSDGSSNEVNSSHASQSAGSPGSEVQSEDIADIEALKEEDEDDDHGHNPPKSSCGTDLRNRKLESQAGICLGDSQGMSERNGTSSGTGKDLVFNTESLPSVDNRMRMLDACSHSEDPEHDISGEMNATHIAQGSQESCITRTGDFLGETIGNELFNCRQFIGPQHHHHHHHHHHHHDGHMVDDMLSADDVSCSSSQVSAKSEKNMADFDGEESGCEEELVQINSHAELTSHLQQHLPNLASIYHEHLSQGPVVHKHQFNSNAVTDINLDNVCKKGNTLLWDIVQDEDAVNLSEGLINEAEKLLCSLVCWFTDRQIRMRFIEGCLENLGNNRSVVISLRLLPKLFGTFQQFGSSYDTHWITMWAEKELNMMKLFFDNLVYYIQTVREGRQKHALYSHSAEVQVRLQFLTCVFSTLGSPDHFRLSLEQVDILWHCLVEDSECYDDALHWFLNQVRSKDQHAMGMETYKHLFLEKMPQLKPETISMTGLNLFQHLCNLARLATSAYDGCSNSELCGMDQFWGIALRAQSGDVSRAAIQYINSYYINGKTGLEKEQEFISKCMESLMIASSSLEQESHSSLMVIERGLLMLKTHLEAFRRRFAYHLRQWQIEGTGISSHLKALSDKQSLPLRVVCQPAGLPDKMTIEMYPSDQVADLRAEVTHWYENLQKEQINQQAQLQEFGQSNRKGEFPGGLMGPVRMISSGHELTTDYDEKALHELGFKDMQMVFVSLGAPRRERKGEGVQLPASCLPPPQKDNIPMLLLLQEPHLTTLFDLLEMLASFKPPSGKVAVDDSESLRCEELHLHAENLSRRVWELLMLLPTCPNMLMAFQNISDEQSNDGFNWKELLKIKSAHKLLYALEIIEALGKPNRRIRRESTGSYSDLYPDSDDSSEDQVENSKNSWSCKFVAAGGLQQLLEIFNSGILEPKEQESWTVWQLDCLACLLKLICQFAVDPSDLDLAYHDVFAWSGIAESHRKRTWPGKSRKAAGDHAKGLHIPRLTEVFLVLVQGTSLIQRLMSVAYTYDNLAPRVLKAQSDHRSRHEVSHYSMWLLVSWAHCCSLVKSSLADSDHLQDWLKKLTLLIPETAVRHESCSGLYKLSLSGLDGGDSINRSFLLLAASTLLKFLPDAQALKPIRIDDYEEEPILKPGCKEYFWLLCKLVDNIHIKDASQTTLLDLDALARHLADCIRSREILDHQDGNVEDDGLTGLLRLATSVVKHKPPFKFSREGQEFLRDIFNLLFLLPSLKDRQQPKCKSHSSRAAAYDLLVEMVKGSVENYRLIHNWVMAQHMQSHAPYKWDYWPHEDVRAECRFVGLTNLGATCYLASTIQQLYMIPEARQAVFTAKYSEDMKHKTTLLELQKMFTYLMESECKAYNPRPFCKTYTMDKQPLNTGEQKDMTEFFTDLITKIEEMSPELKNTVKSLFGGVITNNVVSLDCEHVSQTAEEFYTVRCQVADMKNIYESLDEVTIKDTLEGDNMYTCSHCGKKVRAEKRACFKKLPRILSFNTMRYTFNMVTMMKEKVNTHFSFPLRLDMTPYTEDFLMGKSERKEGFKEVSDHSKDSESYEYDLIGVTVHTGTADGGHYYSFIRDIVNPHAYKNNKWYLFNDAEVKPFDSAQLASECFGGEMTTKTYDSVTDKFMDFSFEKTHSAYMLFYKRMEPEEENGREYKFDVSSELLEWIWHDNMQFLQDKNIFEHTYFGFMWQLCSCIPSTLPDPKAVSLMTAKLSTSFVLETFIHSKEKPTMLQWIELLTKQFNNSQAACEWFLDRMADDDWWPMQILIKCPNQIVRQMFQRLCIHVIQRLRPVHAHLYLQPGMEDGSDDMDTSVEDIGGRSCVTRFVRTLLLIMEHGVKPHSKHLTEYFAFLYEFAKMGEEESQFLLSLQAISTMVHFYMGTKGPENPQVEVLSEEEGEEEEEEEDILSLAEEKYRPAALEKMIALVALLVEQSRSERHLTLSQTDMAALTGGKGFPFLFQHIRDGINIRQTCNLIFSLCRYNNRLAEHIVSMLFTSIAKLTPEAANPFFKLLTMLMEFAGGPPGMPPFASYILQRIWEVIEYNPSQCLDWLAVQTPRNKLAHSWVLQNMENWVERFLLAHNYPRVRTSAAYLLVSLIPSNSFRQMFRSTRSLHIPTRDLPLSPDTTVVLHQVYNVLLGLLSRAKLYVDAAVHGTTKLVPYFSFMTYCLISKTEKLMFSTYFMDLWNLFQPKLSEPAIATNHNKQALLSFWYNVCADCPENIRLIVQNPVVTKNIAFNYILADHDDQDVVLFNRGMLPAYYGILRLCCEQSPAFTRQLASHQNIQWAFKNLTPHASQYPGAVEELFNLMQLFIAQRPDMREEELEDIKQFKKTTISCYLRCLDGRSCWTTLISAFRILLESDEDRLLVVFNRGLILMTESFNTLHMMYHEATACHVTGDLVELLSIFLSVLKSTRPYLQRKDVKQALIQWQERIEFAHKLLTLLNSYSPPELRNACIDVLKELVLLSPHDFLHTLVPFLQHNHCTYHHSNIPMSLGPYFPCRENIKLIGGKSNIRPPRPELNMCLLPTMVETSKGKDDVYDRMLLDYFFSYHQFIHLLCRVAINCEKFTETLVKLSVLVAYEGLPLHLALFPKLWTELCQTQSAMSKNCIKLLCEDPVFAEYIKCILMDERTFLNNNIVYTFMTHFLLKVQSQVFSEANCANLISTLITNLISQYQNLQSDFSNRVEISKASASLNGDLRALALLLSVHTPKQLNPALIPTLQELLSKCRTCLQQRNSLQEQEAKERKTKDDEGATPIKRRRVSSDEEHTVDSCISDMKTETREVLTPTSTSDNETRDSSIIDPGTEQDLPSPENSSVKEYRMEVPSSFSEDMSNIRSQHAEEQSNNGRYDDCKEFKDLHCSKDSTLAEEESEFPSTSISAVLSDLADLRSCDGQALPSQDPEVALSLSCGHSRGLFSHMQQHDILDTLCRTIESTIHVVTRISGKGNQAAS

Cc1cccn2cc(CCNC(=O)CCl)nc12.Cl
inactive: USP34 -0.083 | USP36 -0.0485 | USP38 -0.247 | USP39 -0.319 | USP4 -0.12
